Source: PubChem
Shiga inhibitor: blocks Shiga toxin action in Vero cells | Vero cells, Shiga toxin protein synthesis inhibition reporter | inhibition, % at 38.7 µM | hit rate 9.2% among 290,000; in the data active = inhibition mostly above about 28%, no sharp cut-off; inactive = mostly below about 43%; also: 0% is about no effect
HCMV antiviral: inhibitors of human cytomegalovirus; HFF cells, HCMV-luciferase reporter, 72 h; hits give low values; activity change, negative = inhibition, % at 57.5 µM; hit rate 4.5% among 410,000; in the data active = activity change below about -60%; inconclusive = no clear call, values can overlap the other calls; inactive = above about -39%; also: % is scaled to controls: 0 for no effect and ±100 for the full control effect
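Two compound doses tested in HFFs infected with HCMV-luciferase, MOI 1 PFU/cell, 72 h at 37C. Lysate luminescence read with OneGlo; data normalized against buffer-only and 10uM Salinomycin inhibitor controls.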
Pf growth 48h: inhibits P. falciparum growth in the first generation, 48 h; P. falciparum luciferase growth in erythrocytes, 48 h; Potency, µM (titrated, usually from 28.7 µM), inactives show at the top dose activity change, negative = inhibition, most hits filed as inhibitors; hit rate 5.9% among 310,000; also: potency is read from the fitted curve at half-maximal effect; % is scaled to controls: 0 for no effect and ±100 for the full control effect
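Read-out is firefly luciferase luminescence from an integrated reporter in P. falciparum, so falling signal marks reduced parasite growth. Infected erythrocytes were at 2% hematocrit and 0.1% parasitemia (final) in Albumax-supplemented RPMI 1640.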
HCV inh: HCV inhibition; Potency, µM (highest dose often 41.8 µM), for the others: at the top dose activity change, negative = inhibition, actives largely listed as inhibitors; hit rate 3.4% among 340,000; Huh7.5.1 HCVcc-Cre infection, luciferase reporter, 44 h; also: potency is read from the fitted curve at half-maximal effect; % is scaled to controls: 0 for no effect and ±100 for the full control effect
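Seed cells (1,000/well) for 4 h; treat with compound and infect with HCVcc-Cre, moi about 0.5. Incubate 44 h, then detect luciferase activity.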
Cycloheximide cs: affects cycloheximide protein synthesis inhibition readout, counter-screen | cell reporter, cycloheximide protein synthesis inhibition counterscreen | AID 2314 | hit rate 12% among 300,000 | max response, %; in the data active = max response mostly above about 13%, no sharp cut-off; inactive = mostly below about 14%; also: read at 38.3 µM for the half of the compounds with a filed dose; 0% is about no effect
Pf growth 96h: inhibits malaria parasite growth, 96 h. hit rate 6.9% among 320,000. AID 504834. Potency, µM (doses to about 28.7 µM), inactives show at the top dose activity change, negative = inhibition, usual class: inhibitors. P. falciparum luciferase reporter growth, 96 h; also: potency is read from the fitted curve at half-maximal effect; % is scaled to controls: 0 for no effect and ±100 for the full control effect
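Erythrocytes infected with luciferase-expressing P. falciparum were dispensed at 2% hematocrit and 0.05% parasitemia (final), then incubated with compounds 96 hours at 37 C in 5% CO2. Luminescence after detection reagent addition reported growth.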
* marks the source's active call; other numbers are inactive results; ? = inconclusive; . = no result shown. Shown are actives, neighbours in structure and some others; about 21% of the full set was active somewhere. Unless noted, calls follow the shape of the dose curve; as a rule, active = well fitted inhibition curve with a large enough effect; inconclusive = small, poorly fitted or top-dose-only effect, or another doubt; inactive = no such curve, though single readings can be large or run the other way.

SMILES	Shiga inhibitor	HCMV antiviral	Pf growth 48h	HCV inh	Cycloheximide cs	Pf growth 96h
CNc1ccc(/C=C/C(=O)c2cccc3ccccc23)cc1[N+](=O)[O-]	-1	?	?	?	-3	?
CCOC(=O)C1=C(C)NC(=O)NC1C (stereo unspecified)	13	.	7%	13%	-1	13%
CC1CCN(CCOc2cccc(Br)c2)CC1	25	-22	8%	1%	5	?
CO/N=C/CC(=O)c1cnc(-c2ccc(Cl)cc2)s1	73*	42	?	13%	22*	-2%
CCC1CCCCN1S(=O)(=O)c1ccc(C(=O)N(CCCN(C)C)c2nc3cc4c(cc3s2)OCO4)cc1 (stereo unspecified)	-6	-17	?	13µM*	6	?
CCN(CC)CCN(Cc1cc2cc3c(cc2[nH]c1=O)OCO3)C(=S)NCc1ccco1	3	-22	-4%	-24%	0	6.6µM*
COc1ccccc1OCCNC(=O)c1ccc2c(c1)CCC2	65*	66	88%	-15%	24*	64%
O=[N+]([O-])c1ccc2nc(-c3ccccc3)oc2c1	71*	38	350%	0%	26*	9%
CCOC(=O)c1c(NC(C)=O)sc2c(OCCN(CC)CC)c(Br)ccc12	7	?	?	13µM*	-5	89%
CN(CC(=O)Nc1cccc(F)c1)CC(=O)Nc1ccc(Cl)cc1[N+](=O)[O-]	43	21	14%	6%	11	-19%
CCN1C(=O)N(c2cccc3ccccc23)C(C)=CC1(C)C	-10	-5	-14%	-3%	-3	?
O=C(NNC(=O)C1C2C=CC(C2)C1C(=O)O)c1ccccc1 (stereo unspecified)	101*	-16	4%	-10%	39*	-16%
Cc1ccc2c(c1)-c1c(ssc1=S)C(C)(C)N2C(=O)CSC1=NCCS1	10	?	?	?	1	?
CC(=O)Nc1ccc(Oc2sc(C(=O)c3ccccc3)c(N)c2C#N)cc1	-17	-88*	?	?	-5	?
CCc1ncc(CO)n1Cc1cccc2ccccc12	.	-16	.	.	.	.
COC(=O)C(NC(=O)OCc1ccccc1)(c1ccc(Cl)cc1)C(Nc1ccccc1)c1ccccc1 (stereo unspecified)	.	24	.	.	.	.
c1coc(CNc2ncnc3sc4c(c23)CCCCC4)c1	-14	-4	-1%	?	-2	-12%
COC(=O)c1ccc(C(=O)OC)c(NC(=O)CN(C)Cc2ccccc2)c1	23	-2	?	?	1	?
Cc1c(C(=O)NCCCN2CCCC2=O)oc2c(Cl)cccc12	.	-33	-30%	?	.	21%
O=C(/C=C/c1ccc(Br)cc1)c1ccco1	64*	-40	13%	4%	29*	448%
COc1ccc(CCNc2nc3c(c(=O)n(C)c(=O)n3C)n2Cc2ccccc2Cl)cc1OC	.	-33	.	.	.	.
Clc1ccc(-n2ncc3c(N4CCCCCC4)ncnc32)cc1	33	-79*	62%	-5%	21*	95%
COc1ccc(-c2ccc(-c3nnc(-c4cc(OC)ccc4OC)o3)cc2)cc1	-5	-30	10%	-20%	-3	-19%
CCCn1nc(C(=O)Nc2ccc3nc(N4CCOCC4)sc3c2)ccc1=O	.	-76*	?	?	.	?
Cc1cc(C(=O)NC2CCCc3c2cnn3-c2cccc(C)c2C)n(C)n1 (stereo unspecified)	-12	-40	-29%	0.32µM*	-1	0%
SMILES	Shiga inhibitor	HCMV antiviral	Pf growth 48h	HCV inh	Cycloheximide cs	Pf growth 96h
O=C(CN1C(=O)C2C3C=CC(C3)C2C1=O)NCCC1=CCCCC1 (stereo unspecified)	32	3	41%	19%	22*	-9%
CN(c1ccccc1)S(=O)(=O)c1ccc(NC(=O)c2nc(S(C)(=O)=O)ncc2Cl)cc1	-23	-111*	17%	10µM*	-18	0%
N#CCC(CNc1ncc(C(F)(F)F)cc1Cl)OC(=O)c1c(F)cccc1F (stereo unspecified)	.	-30	.	9%	.	.
Cc1ccc(N=Cc2c(O)ccc3ccccc23)cc1F	15	-16	9%	-10%	12	?
COc1ccc(-c2cn3cccnc3n2)cc1NC(=O)Nc1cc(C)ccc1C	.	-69*	?	.	.	12µM*
O=C(C[C@H]1CC[C@H]2[C@@H](COC[C@@H](O)CN2C(=O)c2cnccn2)O1)NCc1ccc(Oc2ccccc2)cc1	.	-68*	.	.	.	.
COc1ccc2nc(NC(=O)Nc3ccccc3OC)sc2c1	102*	64	-26%	?	49*	-64%
CC[C@H](C)[C@H](NC(=O)[C@H](CC(=O)O)NC(=O)[C@H](CC(N)=O)NC(=O)[C@@H](NC(=O)[C@H](CCCNC(=N)N)NC(=O)[C@@H](NC(=O)[C@@H](NC(=O)[C@@H](NC(=O)[C@@H](NC(=O)[C@H](CCCCN)NC(=O)[C@@H](NC(=O)[C@H](CC(C)C)NC(=O)[C@@H](NC(=O)[C@H](CCCCN)NC(=O)[C@@H](NC(=O)[C@H](CC(=O)O)NC(=O)[C@H](CC(=O)O)NC(=O)[C@H](CCC(N)=O)NC(=O)[C@@H](NC(=O)[C@H](CCCCN)NC(=O)[C@H](CCC(N)=O)NC(=O)[C@@H](NC(=O)[C@@H]1CCCN1C(=O)[C@@H](N)C(C)C)[C@@H](C)CC)C(C)C)[C@@H](C)O)[C@@H](C)O)[C@@H](C)CC)[C@@H](C)O)[C@@H](C)CC)C(C)C)[C@@H](C)O)[C@@H](C)CC)C(=O)N[C@@H](CO)C(=O)N[C@@H](Cc1cnc[nH]1)C(=O)N[C@H](C(=O)N[C@@H](CCC(N)=O)C(=O)N[C@@H](CO)C(=O)N[C@H](C(=O)N[C@@H](CO)C(=O)N[C@@H](CO)C(=O)N[C@@H](CCCCN)C(=O)N[C@@H](CCC(N)=O)C(=O)N[C@@H](CCCCN)C(=O)O)C(C)C)[C@@H](C)O	-4	.	.	.	-5	.
Nc1nc(Cl)cc(Oc2ccc(Cl)cc2)n1	7	8	38%	10%	16	137%
O=C(NCCc1ccc(C(F)(F)F)cc1)C1COc2ccccc2O1 (stereo unspecified)	112*	?	-6%	-7%	42*	10%
CN(C)C(=S)c1ccc(N(C)C)cc1	-7	-30	43%	31%	15	21%
O=C1CSC(=Nc2cccc(C(=O)O)c2)N1	.	27	46%	1%	5	?
N#CCc1ccc(C(=O)c2ccccc2F)s1	64	47	-23%	?	17*	?
Cc1c(C(=O)NCCCN2CCOCC2)sc2nc(-c3ccccc3)cn12	13	86	-5%	?	-2	?
O=C(c1cc(Cl)ccc1[N+](=O)[O-])N1CCc2ccccc2C1	-7	-40	15%	7%	-2	33%
COc1ccccc1Nc1ncnc2sccc12	-3	-10	-1%	-6%	3	6%
COc1cccc(C2=Nn3c(nnc3-c3cc(OC)ccc3OC)SC2)c1	-2	.	.	.	-4	.
Cc1cc(C)n(-c2nc3nonc3nc2-n2nc(C)cc2C)n1	-11	-24	3%	6%	-3	.
CC(C)(Oc1ccc(Cl)cc1)C(=O)N1CC2ON=C(c3c(F)cccc3Cl)C2C1 (stereo unspecified)	.	-25	.	.	.	.
